Laboratory results published in PubChem BioAssay (NCATS).
Records with an inconclusive call do not appear. Entries that show only a call come without a potency. Activity calls are given as the source filed them. The call rests on the fitted dose curve; in most records, active means well fitted curve in the direction sought with a large enough effect; inconclusive means small, poorly fitted or top-dose-only effect, or another doubt; inactive means no such curve, though single readings can be large; an effect the other way counts as inactive or inconclusive.

Key:
[1] = tested on: Zika virus NS2B-NS3 protease; experiment: Primary screen GU AMC qHTS for Zika virus inhibitors (AID 1347154); details: Zika NS2B-NS3 unlinked protease, AMC fluorogenic substrate; series mostly up to 54.1 µM; further: nearly all actives have a fitted effect of over 70% in size
How it was run: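 Unlinked Zika NS2B hydrophilic domain/NS3 protease domain noncovalent complex (25 nM final) in 10 mM Tris-HCl pH 8.0, 0.01% Tween 20, with AMC peptide substrate. Fluorescence (ex 340, em 450 nm) change over 15 min, room temperature; percent inhibition fitted to 4-parameter Hill equation.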

[2] = tested on: Zika virus NS2B-NS3 protease (unlinked complex); experiment: Primary screen GU Rhodamine qHTS for Zika virus inhibitors: Unlinked NS2B-NS3 protease assay (AID 1347159); details: Recombinant ZIKV NS2B-NS3 protease, Rhodamine110 substrate fluorescence; series mostly up to 107 µM; further: nearly all actives have a fitted effect of over 60% in size
How it was run: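 Unlinked NS2B/NS3, 25 nM; Rhod110 peptide, 1.5 microM; compounds, up to 114 microM. Reaction run 15 min at RT in 10 mM Tris-HCl pH 8.0, 0.01% Tween 20; kinetic fluorescence change fitted with a 4-parameter Hill model.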

[3] = qHTS to identify inhibitors of the type 1 interferon - major histocompatibility complex class I in skeletal muscle: primary screen against the NCATS Pharmaceutical Collection (AID 1347407); details: human skeletal muscle cells, IFN-b-induced MHC-I HiBiT luminescence, 24 h; series mostly up to 45.9 µM;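 further: luminescence of HiBiT knocked into endogenous HLA-B as interferon-induced MHC class I level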
How it was run: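 Immortalized human myoblasts (C25cl48) with HiBiT knocked into endogenous HLA-B*08:01 were stimulated with 4.0 ng/ml IFN-beta and treated with compounds ([…] top 46 uM) for 24 hrs at 37 C. HiBiT lytic luminescence read.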

Compound	Potency [1]	Potency [2]	Potency [3]
CCCCc1oc2ccc(NS(C)(=O)=O)cc2c1C(=O)c1ccc(OCCCN(CCCC)CCCC)cc1	inactive	inactive	
COc1ccc2c(c1)c(CC(=O)OCC(=O)O)c(C)n2C(=O)c1ccc(Cl)cc1	inactive		inactive
CC(=O)CC(c1ccccc1)c1c(O)c2ccccc2oc1=O (configuration not stated)	inactive		
Cc1nnc(NS(=O)(=O)c2ccc(N)cc2)s1	inactive		inactive
CCCN[C@H]1CCc2nc(N)sc2C1	inactive		inactive
COC(c1ccccc1)(c1ccccc1)[C@H](Oc1nc(C)cc(C)n1)C(=O)O	inactive		inactive
NC1(c2ccc(-c3nc4ccn5c(=O)[nH]nc5c4cc3-c3ccccc3)cc2)CCC1		inactive	
